Laboratory results as given in paper PMC7862700, “An all-to-all approach to the identification of sequence-specific readers for epigenetic DNA modifications on cytosine”.

target: T1, ETV3 (Homo sapiens, UniProt P41162-2 1-143); experiment: DAPPL (digital affinity profiling via proximity ligation, sequencing); 10 mM Tris-HCl pH 7.5, 50 mM NaCl, 1 mM DTT, 4% glycerol, room temperature, 30 min; GST-TFs on glutathione beads, 16-mer random dsDNA library, 0.1% formaldehyde crosslink after washing; high values mean tight binding; details: protein: recombinant; tags: N-terminal GST; dsDNA, one strand shown
T1 sequence: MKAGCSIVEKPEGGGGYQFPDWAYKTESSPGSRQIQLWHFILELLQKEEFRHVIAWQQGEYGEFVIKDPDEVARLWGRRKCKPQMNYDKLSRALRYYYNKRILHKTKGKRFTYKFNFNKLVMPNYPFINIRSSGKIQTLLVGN
How it was run: (§1)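 Yeast served to express human transcription factors as GST fusions, which were then captured on glutathione beads and labelled with DNA barcodes. Pooled with a tag-only sample, they were incubated with 200 nmole of a 16-mer random double-stranded DNA library for 30 min at room temperature in Tris/NaCl/DTT/glycerol buffer, washed, crosslinked with 0.1% formaldehyde, ligated by proximity, amplified by PCR and sequenced. Dividing each hexamer's read frequency for a factor by its frequency for the tag-only sample gives the binding signal.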

Sequence	binding signal
AACACG	1.3 fold enrichment (6-mer frequency, TF over GST control)
ACTTAC	1.09 fold enrichment (6-mer frequency, TF over GST control)
CTGGAC	1.06 fold enrichment (6-mer frequency, TF over GST control)
TGCCTT	1.31 fold enrichment (6-mer frequency, TF over GST control)
ATGGGC	1.23 fold enrichment (6-mer frequency, TF over GST control)
CACACA	1.1 fold enrichment (6-mer frequency, TF over GST control)
TCCCTG	1.26 fold enrichment (6-mer frequency, TF over GST control)
ACCCTC	1.16 fold enrichment (6-mer frequency, TF over GST control)
ACTCCC	1.47 fold enrichment (6-mer frequency, TF over GST control)
CCGATC	1.25 fold enrichment (6-mer frequency, TF over GST control)
GTTTTG	1.13 fold enrichment (6-mer frequency, TF over GST control)
AACAAG	1.11 fold enrichment (6-mer frequency, TF over GST control)
TGGCAG	1.16 fold enrichment (6-mer frequency, TF over GST control)
CTTCTA	1.2 fold enrichment (6-mer frequency, TF over GST control)
AAGAAT	1.14 fold enrichment (6-mer frequency, TF over GST control)
GTAATC	1.1 fold enrichment (6-mer frequency, TF over GST control)
GTCTCT	1.27 fold enrichment (6-mer frequency, TF over GST control)
ATTTGT	1.4 fold enrichment (6-mer frequency, TF over GST control)
GTAGCA	1.05 fold enrichment (6-mer frequency, TF over GST control)
TTGCTA	1.28 fold enrichment (6-mer frequency, TF over GST control)

Sequence	binding signal
GACATC	1.33 fold enrichment (6-mer frequency, TF over GST control)
CACTTG	1.39 fold enrichment (6-mer frequency, TF over GST control)
TGACAC	1.21 fold enrichment (6-mer frequency, TF over GST control)
CGCCGC	1.09 fold enrichment (6-mer frequency, TF over GST control)
GTCCTT	1.18 fold enrichment (6-mer frequency, TF over GST control)
GATGTC	1.32 fold enrichment (6-mer frequency, TF over GST control)
GCAACT	1.16 fold enrichment (6-mer frequency, TF over GST control)
TACGTC	1.14 fold enrichment (6-mer frequency, TF over GST control)
TAACTT	1.41 fold enrichment (6-mer frequency, TF over GST control)
ATCCAC	1.14 fold enrichment (6-mer frequency, TF over GST control)
AGTTCC	2.38 fold enrichment (6-mer frequency, TF over GST control)
TCTGTT	1.25 fold enrichment (6-mer frequency, TF over GST control)
ACATTG	1.1 fold enrichment (6-mer frequency, TF over GST control)
CCGAGC	1.04 fold enrichment (6-mer frequency, TF over GST control)
CCGGAC	1.6 fold enrichment (6-mer frequency, TF over GST control)
CCCCAC	1.2 fold enrichment (6-mer frequency, TF over GST control)
TCCCAA	1.16 fold enrichment (6-mer frequency, TF over GST control)
AAGTAG	1.26 fold enrichment (6-mer frequency, TF over GST control)
CTTTAG	1.28 fold enrichment (6-mer frequency, TF over GST control)

target: ETV6 (Homo sapiens, UniProt P41212 1-452); experiment: as above; details: protein: recombinant; tags: N-terminal GST; dsDNA, one strand shown
How it was run: as §1

ETV6, sequence (P41212 whole entry): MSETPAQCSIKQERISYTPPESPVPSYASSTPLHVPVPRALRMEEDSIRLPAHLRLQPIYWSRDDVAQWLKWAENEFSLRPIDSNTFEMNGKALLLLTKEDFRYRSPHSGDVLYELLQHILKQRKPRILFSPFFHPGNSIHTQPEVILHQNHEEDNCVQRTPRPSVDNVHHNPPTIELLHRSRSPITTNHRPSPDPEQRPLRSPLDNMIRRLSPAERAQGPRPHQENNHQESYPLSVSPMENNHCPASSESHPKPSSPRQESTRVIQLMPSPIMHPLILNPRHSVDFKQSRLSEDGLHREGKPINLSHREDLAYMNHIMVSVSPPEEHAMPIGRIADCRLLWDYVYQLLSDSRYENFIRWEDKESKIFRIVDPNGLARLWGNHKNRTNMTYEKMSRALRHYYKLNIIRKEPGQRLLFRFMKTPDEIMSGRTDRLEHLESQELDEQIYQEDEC

Sequence	binding signal
AACACG	1.23 fold enrichment (6-mer frequency, TF over GST control)
ACTTAC	1.13 fold enrichment (6-mer frequency, TF over GST control)
CTGGAC	1.09 fold enrichment (6-mer frequency, TF over GST control)
TGCCTT	1.23 fold enrichment (6-mer frequency, TF over GST control)
ATGGGC	1.33 fold enrichment (6-mer frequency, TF over GST control)
CACACA	1.18 fold enrichment (6-mer frequency, TF over GST control)
TCCCTG	1.31 fold enrichment (6-mer frequency, TF over GST control)
ACCCTC	1.12 fold enrichment (6-mer frequency, TF over GST control)
ACTCCC	1.47 fold enrichment (6-mer frequency, TF over GST control)
CCGATC	1.17 fold enrichment (6-mer frequency, TF over GST control)
GTTTTG	1.15 fold enrichment (6-mer frequency, TF over GST control)
AACAAG	1.12 fold enrichment (6-mer frequency, TF over GST control)
TGGCAG	1.09 fold enrichment (6-mer frequency, TF over GST control)
CTTCTA	1.4 fold enrichment (6-mer frequency, TF over GST control)
AAGAAT	1.08 fold enrichment (6-mer frequency, TF over GST control)
GTAATC	1.2 fold enrichment (6-mer frequency, TF over GST control)
GTCTCT	1.19 fold enrichment (6-mer frequency, TF over GST control)
ATTTGT	1.29 fold enrichment (6-mer frequency, TF over GST control)
GTAGCA	1.03 fold enrichment (6-mer frequency, TF over GST control)
TTGCTA	1.23 fold enrichment (6-mer frequency, TF over GST control)

Sequence	binding signal
GACATC	1.33 fold enrichment (6-mer frequency, TF over GST control)
CACTTG	1.31 fold enrichment (6-mer frequency, TF over GST control)
TGACAC	1.19 fold enrichment (6-mer frequency, TF over GST control)
CGCCGC	1.21 fold enrichment (6-mer frequency, TF over GST control)
GTCCTT	1.26 fold enrichment (6-mer frequency, TF over GST control)
GATGTC	1.21 fold enrichment (6-mer frequency, TF over GST control)
GCAACT	1.24 fold enrichment (6-mer frequency, TF over GST control)
TACGTC	1.37 fold enrichment (6-mer frequency, TF over GST control)
TAACTT	1.32 fold enrichment (6-mer frequency, TF over GST control)
ATCCAC	1.25 fold enrichment (6-mer frequency, TF over GST control)
AGTTCC	2.17 fold enrichment (6-mer frequency, TF over GST control)
TCTGTT	1.35 fold enrichment (6-mer frequency, TF over GST control)
ACATTG	1.21 fold enrichment (6-mer frequency, TF over GST control)
CCGAGC	1.13 fold enrichment (6-mer frequency, TF over GST control)
CCGGAC	1.41 fold enrichment (6-mer frequency, TF over GST control)
CCCCAC	1.1 fold enrichment (6-mer frequency, TF over GST control)
TCCCAA	1.23 fold enrichment (6-mer frequency, TF over GST control)
AAGTAG	1.28 fold enrichment (6-mer frequency, TF over GST control)
CTTTAG	1.21 fold enrichment (6-mer frequency, TF over GST control)
